Experimental findings from the supplement of paper PMC10670038 are described below.

± gives the standard deviation of the averaged measurements. Whole data set: some 2,000 compounds, median “relative cell viability vs DMSO, compound + 0.2 uM CuET” near 1, cut for the lowest 2% near 0.25. Many of the other results were omitted from the sample, so the lowest values are more common in it than they were.

This assay deals with TE10. In words: relative cell viability vs DMSO, compound + 0.2 uM CuET (fraction); TE10 is an esophageal squamous carcinoma line; higher = less cytotoxic. Particulars: 2 µM; co-treatment: CuET (bis(diethyldithiocarbamate)copper) 0.2 uM; 48 h. As to the method: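 TE10 ESCC cells (1,000/well, 384-well plates) were treated with Selleck bioactive library compounds at 2 uM combined with 0.2 uM CuET (copper diethyldithiocarbamate) for 48 h. Viability was read by CellTiter-Glo and expressed relative to DMSO wells. Two technical replicates (A, B).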
Take `Cc1ccc(S(=O)(=O)c2ccc([N+](=O)[O-])o2)cc1`: the relative cell viability stood at 0.175 ± 0.0036.
On to `NC(=O)N/N=C/c1ccc([N+](=O)[O-])o1` [Nitrofural], for which the relative cell viability worked out at 1.3 ± 0.033.
Take `Nc1ccc(S(=O)(=O)Nc2ncccn2)cc1` [Sulfadiazine]: the relative cell viability was 1.03 ± 0.045.
The result for `CNS(=O)(=O)CCc1ccc2[nH]cc(C3CCN(C)CC3)c2c1` [Naratriptan] reads 1.2 ± 0.1; that for `CCN(CCO)CCCOc1ccc2c(Nc3cc(CC(=O)Nc4cccc(F)c4)[nH]n3)ncnc2c1` [Barasertib (AZD1152-HQPA)], 1.25 ± 0.26.
Consider `CC(NC(=O)C(Cc1ccccc1)NC(=O)OCc1ccccc1)C(=O)CF` (configuration not stated), for which the relative cell viability amounted to 1.14 ± 0.028.
The result for `CC(C)C[C@@H](C=O)NC(=O)[C@H](CC(C)C)NC(=O)[C@H](CC(C)C)NC(=O)OCc1ccccc1` reads 0.223 ± 0.006; that for `CCCC[C@@H](C=O)NC(=O)[C@H](CC(C)C)NC(=O)OCc1ccccc1` [Calpeptin], 1.12 ± 0.036.
`C[C@]12CCC(=O)C=C1[C@@H]1C[C@@H]1[C@H]1[C@@H]3[C@@H]4C[C@@H]4[C@@]4(CCC(=O)O4)[C@@]3(C)CC[C@@H]12` [Drospirenone]: the relative cell viability is 0.77 ± 0.4.
For the molecule `CC(C)C[C@H](NC(=O)[C@H](Cc1ccccc1)NC(=O)c1cnccn1)B(O)O` [Bortezomib (PS-341)], the relative cell viability was determined as 0.348 ± 0.058.
On to `COC(=O)[C@H](Cc1ccccc1)NC(=O)[C@@H](N)CC(=O)O` [Aspartame], for which the relative cell viability is 1.09 ± 0.034.
On to `CC(C)CC(CC(=O)NO)C(=O)N[C@@H](Cc1ccc2ccccc2c1)C(=O)N[C@@H](C)C(=O)NCCN` (some centres not stated), for which the relative cell viability was 1.19 ± 0.051.
In the case of `O=C(Cc1ccc(-c2ccc(OCCN3CCOCC3)cc2)cn1)NCc1ccccc1`, the relative cell viability was 0.827 ± 0.037.
As to `CC(C)c1nc(CN(C)C(=O)N[C@@H](CCN2CCOCC2)C(=O)N[C@H](CC[C@H](Cc2ccccc2)NC(=O)OCc2cncs2)Cc2ccccc2)cs1` [Cobicistat (GS-9350)], the relative cell viability turned out to be 0.957 ± 0.025.
On to `COC[C@H](NC(=O)c1cnc(C)s1)C(=O)N[C@@H](COC)C(=O)N[C@@H](Cc1ccccc1)C(=O)[C@@]1(C)CO1` [Oprozomib (ONX 0912)], for which the relative cell viability turned out to be 0.182 ± 0.0023.
Regarding `CC(=O)NC(Cc1ccc(O)cc1)C(=O)NC(CCCN=C(N)N)C(=O)NC(Cc1ccccc1)C(N)=O` (configuration not stated), the relative cell viability was found to be 0.977 ± 0.19.
Consider `CC(C)C[C@H](NC(=O)[C@H](CCc1ccccc1)NC(=O)CN1CCOCC1)C(=O)N[C@@H](Cc1ccccc1)C(=O)N[C@@H](CC(C)C)C(=O)[C@@]1(C)CO1` [Carfilzomib (PR-171)], for which the relative cell viability came out at 0.198 ± 0.019.
As for `COc1ccc(C[C@H](NC(=O)[C@H](C)NC(=O)CN2CCOCC2)C(=O)N[C@@H](Cc2ccccc2)C(=O)[C@@]2(C)CO2)cc1`, the relative cell viability amounted to 0.198 ± 0.0095.
The result for `Cc1c(-c2ccnn2C)cc(C(=O)NCc2ccc(S(C)(=O)=O)cn2)c(=O)n1-c1cccc(C(F)(F)F)c1` [Alvelestat (AZD9668)] reads 0.993 ± 0.044; that for `CC(C)(C)c1cnc(CSc2cnc(NC(=O)C3CCNCC3)s2)o1`, 0.963 ± 0.093; that for `COc1c2ccoc2cc2oc(=O)ccc12` [Bergapten], 1.12 ± 0.038.
For `CCC(=O)O[C@]1(C(=O)SCF)[C@H](C)C[C@H]2[C@@H]3C[C@H](F)C4=CC(=O)C=C[C@]4(C)[C@@]3(F)[C@@H](O)C[C@@]21C` [Fluticasone propionate], the relative cell viability stood at 1.02 ± 0.043.
The result for `Oc1c(Br)cc(Br)c2cccnc12` [Broxyquinoline] reads 0.689 ± 0.033; that for `O=S(=O)(O)c1cc(O)ccc1O` [Ethamsylate], 1.08 ± 0.096; that for `C=CCc1ccc(O)c(-c2cc(CC=C)ccc2O)c1` [Magnolol], 1.02 ± 0.057.
On to `O=S(=O)(O)CCS` [Mesna], for which the relative cell viability is 1.08 ± 0.024.
On to `CN1CCN(Cc2ccc(NC(=O)Cc3ccc(Oc4cc(NC(=O)C5CC5)ncn4)cc3)cc2C(F)(F)F)CC1`, for which the relative cell viability worked out at 0.9884 ± 0.0017.
The result for `CCS(=O)(=O)Nc1ccc2[nH]c(O)c(C(=Nc3ccc(CN4CCCCC4)cc3)c3ccccc3)c2c1` [Hesperadin] reads 0.5395 ± 0.0028; that for `CCOC(=O)C1=C(N)Oc2ccc(Cl)cc2C1C(C#N)C(=O)OCC` (configuration not stated), 0.663 ± 0.023; that for `CN[C@@H](C)C(=O)N[C@H](C(=O)N1CCC[C@H]1C(=O)N[C@H](C(=O)NCCCCCCNC(=O)[C@@H](NC(=O)[C@@H]1CCCN1C(=O)[C@@H](NC(=O)[C@H](C)NC)C1CCCCC1)C(c1ccccc1)c1ccccc1)C(c1ccccc1)c1ccccc1)C1CCCCC1`, 0.437 ± 0.011.
In the case of `CC(C)(C)c1[nH]cnc1/C=c1\[nH]c(=O)/c(=C/c2ccccc2)[nH]c1=O` [Plinabulin (NPI-2358)], the relative cell viability turned out to be 0.753 ± 0.058.
For `NCC(=O)Nc1ccc(-n2nc(C(F)(F)F)cc2-c2ccc3c(ccc4ccccc43)c2)cc1`, the relative cell viability is 0.649 ± 0.017.
On to `COCCOc1nc(-c2ccc(Cl)c(Cl)c2)n(-c2ccc(NC(=O)CCl)cc2)n1` [MI-2 (MALT1 inhibitor)], for which the relative cell viability is 0.115 ± 0.0096.
Take `COc1nc(-c2ccc3c(c2)OCO3)n(-c2ccc(NC(=O)CSc3ccccc3)cc2)n1` [SecinH3]: the relative cell viability stood at 1.25 ± 0.17.
Take `CN(C)c1cc(NC(=O)CNC(C)(C)C)c(O)c2c1CC1CC3C(N(C)C)C(=O)C(C(N)=O)=C(O)C3(O)C(=O)C1=C2O` (configuration not stated) [Tigecycline]: the relative cell viability was 0.994 ± 0.068.
As for `O=Nc1c(-c2c(O)[nH]c3cc(Br)ccc23)[nH]c2ccccc12`, the figure is 1.083 ± 0.0023; as for `C[N+]1(C)[C@@H]2C[C@@H](OC(=O)C(O)(c3cccs3)c3cccs3)C[C@H]1[C@@H]1O[C@@H]12` [Tiotropium Bromide hydrate], 0.962 ± 0.027.
Take `C=C1CC2(O)OC3(CC2C(C)C)C(C)CCC13` (configuration not stated) [Curcumol]: the relative cell viability worked out at 0.838 ± 0.028.
As for `CC(C)[C@H](C(=O)Nc1ccc(C(=O)NO)cc1)c1ccccc1`, the figure is 0.178 ± 0.0071; as for `CC(=O)Nc1ccc(C(=O)Nc2ccccc2N)cc1` [CI994 (Tacedinaline)], 1.23 ± 0.26; as for `CCCCN(Cc1ccc(C(=O)NO)cc1)C(=O)Nc1ccccc1` [Nexturastat A], 0.837 ± 0.056.
Take `Cc1c(C(=O)NN2CCCCC2)nn(-c2ccc(Cl)cc2Cl)c1-c1ccc(Cl)cc1` [Rimonabant]: the relative cell viability is 0.716 ± 0.15.
Consider `NC1=N[C@@]2(c3cc(NC(=O)c4ccc(F)cn4)ccc3F)COC[C@H]2CS1`, for which the relative cell viability was 0.948 ± 0.07.
Regarding `O=C(O)C(Cc1ccccc1[N+](=O)[O-])=NNc1nc(-c2ccc(Cl)c(Cl)c2)cs1`, the relative cell viability is 1.04 ± 0.16.
As for `O=C(/C=C\n1cnc(-c2cc(C(F)(F)F)cc(C(F)(F)F)c2)n1)NNc1cnccn1`, the figure is 0.29 ± 0.015; as for `COc1cc(-c2ncn(/C=C\C(=O)OC(C)C)n2)cc(C(F)(F)F)c1`, 0.25 ± 0.0078.
`O=C(/C=C/n1cnc(-c2cc(C(F)(F)F)cc(C(F)(F)F)c2)n1)N1CC(F)(F)C1`: the relative cell viability turned out to be 0.355 ± 0.025.
